According to PubChem BioAssay AID720596 (The Scripps Research Institute Molecular Screening Center, 2013):
The campaign covered roughly 370,000 compounds. About 1,600 (0.43%) were called active. For the sample, actives were picked, then their nearest neighbours and some compounds at random. Unmarked numbers belong to inactive results. Cut-off read from the data, not from the text of the source: active = inhibition above about 24%; inactive = the rest.

Biological target: Major prion protein (Homo sapiens) (UniProt P04156)
Assay: reduces human prion protein on the cell surface, primary screen, cell-based, TR-FRET (AID 720596); note: 0% = median of the test wells and 100% = reference compound wells
Settings: cell surface PrPC, TR-FRET read-out; at 13.8 µM; stronger effect = higher value

Structure (SMILES)	inhibition
CCc1c(N=O)c(-c2ccccc2)n(O)[n+]1[O-]	-1.69%
CCN1CCN(C(=O)C2CCCN(S(=O)(=O)c3ccc(OC)c(OC)c3)C2)CC1 (stereo not given)	-1.58%
N#Cc1c(N)nc2c3c(sc(=N)c2c1N)NC(=O)CC3c1ccccc1Cl (stereo not given)	31.5% (active)
CC(=O)c1c(C)[nH]c(=S)c(C#N)c1-c1ccc(F)cc1	2.25%
Cn1c(=S)sc2ccc3ccccc3c21	51.9% (active)
O=C(Nc1ccc(N2CCN(C(=O)c3ccccc3)CC2)c(Cl)c1)c1ncn[nH]1	11.2%
CN1/C(=C\C(=O)c2oc3ccccc3c2N)C(C)(C)c2ccccc21	51.8% (active)
Cc1ccc(Cn2cc(C(=O)NN)c(=O)c3ccc(F)cc32)cc1	-1.23%
Cc1cc2ccccc2n1CCNC(=O)COc1ccc2ccccc2c1	45.2% (active)
CCOc1ccc(Oc2c(Cl)cnn(-c3ccc(C)cc3)c2=O)cc1	-10.9%
Cc1ccc(NC(=O)c2sc3nc(N)c(C#N)cc3c2N)cc1	29.7% (active)
Cc1cccc(NC(=O)Cn2c(=O)n(Cc3ccccc3)c(=O)c3c(C)c(C)sc32)c1	4.63%
COc1ccc(S(=O)(=O)N2CCOCC2)cc1NC(=O)CSc1ncnc2ccccc12	47.3% (active)
Cc1ccc(CN2CCCOCCS2(=O)=O)cc1	2.42%
Nc1[nH]c(C(=O)c2ccc(Br)cc2)c(-c2ccc3c(c2)OCO3)c1C(=O)NCCc1c[nH]c2ccccc12	-5.16%
COc1ccc2ccccc2c1CNc1nnnn1C	-6.2%
CCN(C(=O)[C@@H](C1CC1)[C@@H](O)c1ccc2ccccc2c1)c1ccccc1	-3.85%
COCCNC(=O)C1(C)CCCN(Cc2cccc(F)c2)C1 (stereo not given)	10.6%
CCOC(=O)[C@]12CCCC=C1N(Cc1ccc(OC)cc1)C(=O)[C@@H]2CC(=O)NCc1cccs1	6.08%
CCCCC(=O)NC(c1ccc(OC)c(OC)c1)c1ccc2cccnc2c1O (stereo not given)	28.6% (active)
COc1ccc(NC(=O)CN(C)C(=O)CNC(=O)C2CCCCC2)cc1	7.94%
Cc1c(C(=O)NCCN(C)C)oc2ccc(S(=O)(=O)N3CCCC3)cc12	1.49%
Nc1cc2c(cc1Br)-c1ccc(F)cc1C2=O	-0.15%

Structure (SMILES)	inhibition
Cn1cccc1C1(C(F)(F)F)NCCNC1=O (stereo not given)	-0.11%
O=C(CN1CCCSc2ccccc21)N1CCN(S(=O)(=O)c2cccc(F)c2)CC1	-1.47%
Cc1[nH]n(-c2ccccc2)c(=O)c1/C=N/NC(=O)c1ccoc1C	43.4% (active)
O=C(Nc1cc(F)cc(F)c1)OC1CCC12CCC(c1ccccc1)CC2 (stereo not given)	4.41%
CC(=O)N1c2ccc(S(=O)(=O)N3CCCC(C(=O)Nc4ccc(C)cc4C)C3)cc2CC1C (stereo not given)	6.63%
Cc1sc(NC(=O)C2C3CCC(O3)C2C(=O)O)c(C(=O)OC(C)C)c1-c1ccc(Cl)cc1 (stereo not given)	7.78%
O=C1CCCC2=C1C(c1cccs1)n1nc(SCc3ccccc3)nc1N2 (stereo not given)	50.8% (active)
CN(C)C(=O)CCc1ccc2c3c([nH]c2c1)[C@]1(C)[C@@H](C(=O)N2CCCCC2)C[C@H](CC(=O)NCCC2=CCCCC2)C(=O)N1CC3	-3.09%
O=C(Cn1nnc(-c2ccccc2)n1)NC(=O)NC1CCCC1	1.46%
O=C(Cn1c(-c2cscn2)nc2ccccc21)Nc1ccc(Cl)cc1	16.8%
CSc1ncc(C(=O)Nc2ccc(C)cc2C)c(C)n1	-0.45%
CCc1nnc(NC(=O)CSc2nnc(COc3ccc(C#N)cc3)n2-c2ccccc2)s1	0.08%
COc1ccc(CC(=O)NC(C)c2ccc(Cl)c(Cl)c2)cc1S(=O)(=O)N1CCOCC1 (stereo not given)	4.45%
COc1ccc(CCNC(=O)COc2ccc3c(c2)OCO3)cc1	-3.21%
CCCCC(CC)CNCc1cccn1CCN1CCOCC1 (stereo not given)	-0.03%
CC(=O)NC(NC(=S)Nc1c(C)n(C)n(-c2ccccc2)c1=O)C(Cl)(Cl)Cl (stereo not given)	-1.39%
CCC(C)NC(=O)N[C@@H](CCSC)C(=O)O (stereo not given in full)	-4.34%
CSc1nnc(CNC(=O)c2ccccc2)n1-c1ccc(F)cc1	0.49%
Cc1nnc(NC(=O)CCC(=O)N2CCC(C)CC2)s1	-8.95%
CN(CCc1ccccc1)C(=O)c1cccc(NC(=O)Cc2ccc([N+](=O)[O-])cc2)c1	-2.03%
CN(CCC(=O)Nc1cc(S(=O)(=O)N(C)C)ccc1Cl)CC(=O)Nc1ccc(F)cc1	-6.03%
CC1(C(=O)NS(=O)(=O)Cc2cccc(Cl)c2)CCN1C(=O)Cc1ccc(Cl)cc1Cl (stereo not given)	1.42%
